What follows are compounds tested on RAF1.
With CN(C)CCOc1ccc(-c2nc(-c3ccc4c(c3)CC/C4=N\O)c(-c3ccncc3)[nH]2)cc1 [SB-590885] the Kinases covered was “RAF1”.
In the case of O=C1Nc2ccc(C(=O)c3ccco3)cc2C1=Cc1cc(Cl)c(O)c(Cl)c1 [GW406108X], the Kinases covered is reported as “RAF1”.
For CCCS(=O)(=O)Nc1ccc(F)c(-n2cc(-c3cncc(OC)c3)nn2)c1F [BI00865461], the Kinases covered was “RAF1”.

These compounds were tested on RET.
In the case of COc1cc2c(cc1OC)C(=C(Nc1ccccc1)c1cccc(CN)c1)C(=O)N2 [BIBF0846CL], the Kinases covered is reported as “RET”.
Cl.O=C(Nc1ccc(Oc2ccc3[nH]c(NC(=O)c4ccccc4)nc3c2)cc1)Nc1cc(C(F)(F)F)ccc1F [GW709042A] was tested, and the Kinases covered was “RET”.
For COc1cc2ncnc(Nc3cccc(Cl)c3F)c2cc1O[C@H]1CC[C@H]([C@@H]2NCCNC2=O)CC1 [BI00133844], the Kinases covered was “RET”.

These compounds were tested on RIPK1.
With Cn1cc(-c2ccc3c(c2)CCN3C(=O)Cc2cccc(C(F)(F)F)c2)c2c(N)ncnc21 [GSK2606414] the Kinases covered was “RIPK1”.
For Cc1cccc(CC(=O)N2CCc3c2ccc(-c2cn(C)c4ncnc(N)c24)c3F)n1 [GSK2656157], the Kinases covered was “RIPK1”.
CN1C(=O)[C@@H](NC(=O)c2cc(Cc3ccccc3)on2)COc2ccccc21 [GSK481] was tested, and the Kinases covered was “RIPK1”.

Each compound was assayed on RIPK2.
For CN(C)CCOc1ccc(-c2nc(-c3ccc4c(c3)CC/C4=N\O)c(-c3ccncc3)[nH]2)cc1 [SB-590885], the Kinases covered was “RIPK2”.
CC(C)(C)S(=O)(=O)c1ccc2nccc(Nc3n[nH]c4ccc(F)cc34)c2c1 [GSK583] was tested, and the Kinases covered was “RIPK2”.
For COc1cc(-c2cncc(-c3cnn(C4CCNCC4)c3)c2)cc(OC)c1OC [K05908], the Kinases covered was “RIPK2”.

The compounds below were run on RIPK3.
In the case of CNC(=O)c1ccc2c(c1)ncn2-c1ccc(CC(=O)OC(C)(C)C)cc1 [GSK840], the Kinases covered is reported as “RIPK3”.
With Cc1cc(-c2cnc(N)c3c(-c4ccc5scnc5c4)csc23)n(C)n1 [GSK843] the Kinases covered was “RIPK3”.
In the case of CC(C)S(=O)(=O)c1ccc2nccc(Nc3ccc4scnc4c3)c2c1 [GSK872], the Kinases covered is reported as “RIPK3”.
